Records with an inconclusive call do not appear. Active and inactive are the calls of the source. Calls follow the shape of the dose curve; as a rule, active = well fitted curve in the direction sought with a large enough effect; inconclusive = small, poorly fitted or top-dose-only effect, or another doubt; inactive = no such curve, though single readings can be large; an effect the other way counts as inactive or inconclusive.
Test: qHTS of pediatric cancer cell lines to identify multiple opportunities for drug repurposing: Primary screen for TC32 cells (AID 1347089); also: % is scaled to controls: 0 for no effect and ±100 for the full control effect; nearly all actives have a fitted effect of over 60% in size
Conditions: TC32 Ewing sarcoma viability, CellTiter-Glo luminescence, 48 h; series mostly up to 45.8 µM; activity change, negative = cytotoxic: at the top concentration
Outline: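 A viability screen of TC32 cells was run over 48 h, with primary MIPE doses spanning 0.78 nM–46 µM and NPC doses 0.59 nM–46 µM. ATP luminescence (CellTiter-Glo) served as the read-out.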

Row | Compound | activity change, negative = cytotoxic | Potency
1 | OCCOc1ccccc1 | 14.3% (inactive) | –
2 | CCC(C(N)=O)N1CCCC1=O (stereo not given) | 6.84% (inactive) | –
3 | CC(C)(C)CC(C)(C)c1ccc(O)cc1 | – | inactive
4 | NCCc1cc(O)c(O)cc1O | 11.9% (inactive) | –

Test: qHTS of pediatric cancer cell lines to identify multiple opportunities for drug repurposing: Primary screen for DAOY cells (AID 1347090);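 also: plate controls were DMSO for no effect and bortezomib for full effect; nearly all actives have a fitted effect of over 55% in size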
Conditions: DAOY medulloblastoma viability, CellTiter-Glo luminescence, 48 h; series mostly up to 46 µM; activity change, negative = cytotoxic: at the top concentration
Outline: (§1)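 Viability measured as metabolically active cells via CellTiter-Glo luminescence following 48 hours of compound exposure, 11-point dilutions in confirmatory testing. 500-1,000 cells/well plated 5 hours before dosing; controls were DMSO and 2.3 µM bortezomib.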

Row | Compound | activity change, negative = cytotoxic | Potency
5 | CC(C)=CC1C(C(=O)OCc2cccc(Oc3ccccc3)c2)C1(C)C (stereo not given) | 1.2% (inactive) | –
6 | CN1C(=S)CN=C(c2ccccc2)c2cc(Cl)ccc21 | 1.17% (inactive) | –
7 | CCN(CC)CCOC(=O)C(O)(c1ccccc1)c1ccccc1 | -3.66% (inactive) | –
8 | C=C1C[C@@H]2[C@H](CC[C@]3(C)C(=O)CC[C@@H]23)[C@@]2(C)C=CC(=O)C=C12 | -3.34% (inactive) | –
9 | O=C(O)c1ccc2[nH]cc(CCCCN3CC=C(c4ccccc4)CC3)c2c1 | 0.19% (inactive) | –
10 | CCOP(=S)(OCC)Oc1cc(C)nc(C(C)C)n1 | 2.23% (inactive) | –
11 | Oc1ccccc1-c1ccccc1 | -2.34% (inactive) | –
12 | CC(C)(C)NCC(O)c1cc(Cl)c(N)c(Cl)c1 (stereo not given) | 6.99% (inactive) | –
13 | C[C@]12CC[C@H]3[C@@H](CCC4=CC(=O)CC[C@@H]43)[C@@H]1CC[C@@H]2OC(=O)CCc1ccccc1 | -3.08% (inactive) | –
14 | CC(=O)Nc1cc([As](=O)(O)O)ccc1O | 1.73% (inactive) | –
15 | N[C@@H]1C[C@H]1c1ccccc1 | -2.28% (inactive) | –
16 | c1ccc2c(c1)Nc1ccccc1S2 | – | inactive
17 | O=P1(NCCCl)OCCCN1CCCl (stereo not given) | 7.56% (inactive) | –
18 | Cc1ccc2c(c1)C1CN(C)CCC1N2 (stereo not given) | -3.99% [at 16.1 µM] (inactive) | –
19 | COC1(CS(=O)c2ccccc2)CCN(CCc2c[nH]c3ccc(F)cc23)CC1 (stereo not given) | -6.77% (inactive) | –
20 | CC1OC(C)OC(C)O1 (stereo not given) | -0.457% (inactive) | –
21 | O=[N+]([O-])c1cc([As](=O)(O)O)ccc1O | 9.72% (inactive) | –
22 | O=C1CC[C@@]2(O)[C@H]3Cc4ccc(O)c5c4[C@@]2(CCN3CC2CC2)[C@H]1O5 | 9.33% (inactive) | –

Row | Compound | activity change, negative = cytotoxic | Potency
23 | Oc1ccc(Cl)cc1Cc1ccccc1 | -3.96% (inactive) | –
24 | FC(F)(F)c1cccc(C2=CCN(CCc3ccc4ccccc4c3)CC2)c1 | -7.33% (inactive) | –
25 | NP(N)(=O)NC(=O)c1ccc(F)cc1 | -1.19% (inactive) | –
26 | CC(C)NCC(O)c1ccccc1Cl (stereo not given) | 5.06% (inactive) | –
27 | CCCC1CCCCN1 (stereo not given) | 2.55% (inactive) | –
28 | CC[N+](CC)(CC)CC | 7.07% (inactive) | –
29 | C#CCN(C)[C@H](C)Cc1ccccc1 | – | inactive
30 | O=c1oc2ccccc2c(O)c1C(CC(O)c1ccc(-c2ccc(Br)cc2)cc1)c1ccccc1 (stereo not given) | -6.31% (inactive) | –
31 | N[C@@H](Cc1ccc(Oc2cc(I)c(O)c(I)c2)c(I)c1)C(=O)O | -5.68% (inactive) | –
32 | Clc1ccc(CCC(Cn2ccnc2)Sc2c(Cl)cccc2Cl)cc1 (stereo not given) | -6.73% (inactive) | –
33 | C#CCOC(C(=O)OCCN(C)C)(c1ccccc1)c1ccccc1 | 6.38% (inactive) | –
34 | CC(C)(N)Cc1ccc(Cl)cc1 | -0.174% (inactive) | –
35 | OCCOc1ccccc1 | 7.4% (inactive) | –
36 | CCC(C(N)=O)N1CCCC1=O (stereo not given) | -1.94% (inactive) | –
37 | Clc1cccc(N2CCNCC2)c1 | 1.25% (inactive) | –
38 | CC(C)(C)CC(C)(C)c1ccc(O)cc1 | 4.82% (inactive) | –
39 | NCCc1cc(O)c(O)cc1O | -2.7% (inactive) | –

Test: qHTS of pediatric cancer cell lines to identify multiple opportunities for drug repurposing: Primary screen for SJ-GBM2 cells (AID 1347091); also: potency is read from the fitted curve at half-maximal effect;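 as to activity change, negative = cytotoxic: plate controls were DMSO neutral control for no effect and bortezomib for full effect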
Conditions: SJ-GBM2 viability, CellTiter-Glo luminescence, 48 h; series mostly up to 46 µM; activity change, negative = cytotoxic: at the top concentration
Outline: as §1

Row | Compound | activity change, negative = cytotoxic | Potency
40 | CC(C)=CC1C(C(=O)OCc2cccc(Oc3ccccc3)c2)C1(C)C (stereo not given) | 6.07% (inactive) | –
41 | CN1C(=S)CN=C(c2ccccc2)c2cc(Cl)ccc21 | 18.6% (inactive) | –
42 | CCN(CC)CCOC(=O)C(O)(c1ccccc1)c1ccccc1 | 5.83% (inactive) | –
43 | C=C1C[C@@H]2[C@H](CC[C@]3(C)C(=O)CC[C@@H]23)[C@@]2(C)C=CC(=O)C=C12 | -19.6% (inactive) | –
44 | O=C(O)c1ccc2[nH]cc(CCCCN3CC=C(c4ccccc4)CC3)c2c1 | 6.41% (inactive) | –
45 | CCOP(=S)(OCC)Oc1cc(C)nc(C(C)C)n1 | 14.3% (inactive) | –
46 | Oc1ccccc1-c1ccccc1 | 10.4% (inactive) | –
47 | CC(C)(C)NCC(O)c1cc(Cl)c(N)c(Cl)c1 (stereo not given) | 31.4% (inactive) | –
48 | C[C@]12CC[C@H]3[C@@H](CCC4=CC(=O)CC[C@@H]43)[C@@H]1CC[C@@H]2OC(=O)CCc1ccccc1 | -3.46% (inactive) | –
49 | CC(=O)Nc1cc([As](=O)(O)O)ccc1O | 21.7% (inactive) | –
50 | N[C@@H]1C[C@H]1c1ccccc1 | -4.39% (inactive) | –
51 | c1ccc2c(c1)Nc1ccccc1S2 | – | inactive
52 | Cc1ccc2c(c1)C1CN(C)CCC1N2 (stereo not given) | -10.8% [at 16.1 µM] (inactive) | –
53 | COC1(CS(=O)c2ccccc2)CCN(CCc2c[nH]c3ccc(F)cc23)CC1 (stereo not given) | 1.19% (inactive) | –
54 | CC1OC(C)OC(C)O1 (stereo not given) | 10.8% (inactive) | –
55 | O=[N+]([O-])c1cc([As](=O)(O)O)ccc1O | 20.5% (inactive) | –
56 | O=C1CC[C@@]2(O)[C@H]3Cc4ccc(O)c5c4[C@@]2(CCN3CC2CC2)[C@H]1O5 | – | inactive
57 | Oc1ccc(Cl)cc1Cc1ccccc1 | – | 12.3 µM (active)

Row | Compound | activity change, negative = cytotoxic | Potency
58 | Oc1cccc2cccnc12 | – | inactive
59 | FC(F)(F)c1cccc(C2=CCN(CCc3ccc4ccccc4c3)CC2)c1 | 7.7% (inactive) | –
60 | NP(N)(=O)NC(=O)c1ccc(F)cc1 | 17% (inactive) | –
61 | CC(C)NCC(O)c1ccccc1Cl (stereo not given) | 18.2% (inactive) | –
62 | CCCC1CCCCN1 (stereo not given) | 8.89% (inactive) | –
63 | CC[N+](CC)(CC)CC | 21.7% (inactive) | –
64 | C#CCN(C)[C@H](C)Cc1ccccc1 | – | inactive
65 | O=c1oc2ccccc2c(O)c1C(CC(O)c1ccc(-c2ccc(Br)cc2)cc1)c1ccccc1 (stereo not given) | 28.7% (inactive) | –
66 | N[C@@H](Cc1ccc(Oc2cc(I)c(O)c(I)c2)c(I)c1)C(=O)O | 30.9% (inactive) | –
67 | Clc1ccc(CCC(Cn2ccnc2)Sc2c(Cl)cccc2Cl)cc1 (stereo not given) | -27.7% (inactive) | –
68 | Cn1c(CCCC(=O)O)nc2cc(N(CCCl)CCCl)ccc21 | -0.358% (inactive) | –
69 | C#CCOC(C(=O)OCCN(C)C)(c1ccccc1)c1ccccc1 | 14.7% (inactive) | –
70 | CC(C)(N)Cc1ccc(Cl)cc1 | 26.1% (inactive) | –
71 | OCCOc1ccccc1 | 34.9% (inactive) | –
72 | CCC(C(N)=O)N1CCCC1=O (stereo not given) | 10.5% (inactive) | –
73 | Clc1cccc(N2CCNCC2)c1 | -3.55% (inactive) | –
74 | CC(C)(C)CC(C)(C)c1ccc(O)cc1 | – | 21.7 µM (active)
75 | NCCc1cc(O)c(O)cc1O | 9.04% (inactive) | –

Source: PubChem BioAssay (NCATS)
